Shown are actives, neighbours in structure and some others; about 2% of the full set was active somewhere.
Rango complex inh: qHTS Assay for Inhibitors of Rango (Ran-regulated importin-beta cargo) - Importin beta complex formation; Rango CFP/YFP FRET sensor + importin beta, 45 min; Potency, µM (series often up to 92.2 µM), for inactives: top-dose inhibition of complex formation; hit rate 0.031% among 340,000; AID 540263, 2011; calls by dose curve;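 also: 0% = DMSO wells and 100% = buffer wells lacking importin beta; nearly all actives have a fitted effect of over 15% in size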
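Inhibition scored from the CFP 486 nm/YFP 530 nm FRET ratio 45 min after adding 0.125 microM importin beta to 50 nM Rango biosensor preincubated 5 min with compound (room temperature, PBS with DTT, Tween-20, BSA). No-importin wells as positive control.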
Rango release inh: qHTS Assay for Inhibitors of RanGTP induced Rango (Ran-regulated importin-beta cargo) - Importin beta complex dissociation; Biochemical FRET Rango-importin beta, RanGTP-induced dissociation; Potency, µM (doses to about 46.1 µM), for the others: at the highest dose activity change, negative = inhibition; AID 540253, 2011; hit rate 0.071% among 340,000; Snurportin-1 (Homo sapiens) + GTP-binding nuclear protein Ran (Homo sapiens) + Importin …; calls by dose curve; also: % of control where 0% means no effect; nearly all actives have a fitted effect of over 45% in size
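Rango/importin beta premix (0.1/0.25 uM final), PBS + 1 mM DTT + 0.02% Tween-20 + 0.1% BSA; cpd 5 min RT; FRET pre-read; + RanGTP-RCC1 (0.6 uM Ran, 2 mM GTP, 0.2 uM RCC1); 45 min RT; FRET post-read, ex 430, em 486/530 nm.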
aSyn yeast inh: qHTS of alpha-syn Inhibitors | Yeast expressing alpha-synuclein, growth rescue, BacTiter-Glo, 24 h | hit rate 0.14% among 370,000 | Potency, µM (titrated, usually from 46.1 µM), for the others: top-dose growth rescue (activation), actives largely listed as activators | AID 652106, 2013; also: % of control where 0% means no effect; nearly all actives have a fitted effect of over 65% in size
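Galactose-induced alpha-syn yeast (OD600=0.02, raffinose-pregrown) + pinned cpd, 24 hr, 30 deg C; growth by BacTiter-Glo luminescence. Growth restoration scores as activation.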
TDP-43 yeast inh: qHTS of TDP-43 Inhibitors. TDP-43 expressing yeast growth rescue, BacTiter-Glo, 24 h. hit rate 1.8% among 410,000. Potency, µM (highest dose often 46.1 µM), inactives show at the highest dose growth rescue (activation), hits mostly activators; also: % of control where 0% means no effect; nearly all actives have a fitted effect of over 50% in size
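Luminescence from BacTiter-Glo reports growth of TDP-43-expressing yeast after 24 hr at 30 deg C with compound. Cells were raffinose-pregrown to mid-log, then seeded in galactose medium at OD600=0.02.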
S-ASM inh: Inhibitors of Secretory Acid Sphingomyelinase (S-ASM): qHTS; placental ASM, HMU-PC fluorogenic substrate, 60 min; Potency, µM (top dose mostly 57.5 µM), inactives show at the highest dose activity change, negative = inhibition, hits mostly inhibitors; hit rate 0.006% among 340,000; Sphingomyelin phosphodiesterase (Homo sapiens), P17405
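Fluorogenic HMU-PC substrate (9 uM final) is turned over by placental ASM in 60 min at 37 C after a 10 min compound preincubation. Reaction ended by alkaline stop (pH 10), with fluorescence read at 386/447 nm.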
Abeta rescue: qHTS for compounds that reverse cellular toxicity of Amyloid beta (A-beta) peptide in yeast: Primary Screen | Potency, µM (series often up to 46.1 µM), hits mostly activators | hit rate 0.063% among 410,000 | yeast expressing A-beta42, growth rescue, OD600, 48 h; response scale: 0% DMSO, 100% iron-clioquinol control; also: nearly all actives have a fitted effect of over 55% in size
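Yeast A-beta toxicity model in growth medium with pinned compounds, 48 h at 30 C; growth read as absorbance at 600 nm. Normalized to FeCl3/clioquinol equimolar mix (positive) and DMSO (negative).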
* hit, by the source's call; i = inactive; ? = inconclusive; . = no result given; [ ] = dose if it differs, or a comment. Unless noted, calls follow the shape of the dose curve; as a rule, active = well fitted curve in the direction sought with a large enough effect; inconclusive = small, poorly fitted or top-dose-only effect, or another doubt; inactive = no such curve, though single readings can be large; an effect the other way counts as inactive or inconclusive. Potency is read from the fitted curve at half-maximal effect.

SMILES | Rango complex inh | Rango release inh | aSyn yeast inh | TDP-43 yeast inh | S-ASM inh | Abeta rescue
CCCn1c(=O)c2sccc2n2c(CCCC(=O)N3CCN(c4cccc(C)c4C)CC3)nnc12 | . | . | . | 27% | . | i
O=C(NC(=S)Nc1ccc(N2CCOCC2)cc1)c1cccc(Cl)c1 | 1% | -6% | 0% | 16µM* | -4% | i
Cc1oc2ccc(O)c(CN(C)Cc3ccccc3)c2c1C(=O)Nc1cccc(Cl)c1C | . | . | . | 2% | . | i
COC(=O)c1ccc(OCC2c3cc(OC)c(OC)cc3CCN2C(=O)c2ccc(OC)cc2)cc1 (stereo not given) | . | . | 12% | 35µM* | . | i
Cc1ccc2nc(N3CCN(c4ccccc4F)CC3)c(C=O)c(=O)n2c1 | 1% | 31% | 1% | 16µM* | -3% | i
Cc1[nH]n(-c2ccccc2)c(=O)c1Sc1ccc(Cl)cc1 | -1% | 0% | -54% | 10% | 2% | i
COc1cccc2c1C(=O)/C(=C\c1ccc(N(C)C)cc1)C2 | . | . | 1% | . | . | .
COc1ccccc1N(CC(O)COc1c(C)cc(C)cc1C)S(=O)(=O)c1ccccc1 (stereo not given) | ? | -12% | 24% | 18µM* | -7% | i
S=C(NCc1ccco1)N/N=C/c1ccc(Cl)cc1 | -3% | 2% | 2% | 22µM* | -2% | i
COc1ccc(Br)c(C(=O)Nc2cc3c(cc2N2CCCCC2)n(C)c(=O)c(=O)n3C)c1 | . | . | . | 9% | . | i
CC(C)=NOC(=O)c1ccc(-c2ccccc2)cc1 | 1% | 0% | -8% | 22µM* | 5% | i
O=C(c1ccc(Cl)c([N+](=O)[O-])c1)N1CCN(c2ccccn2)CC1 | 2% | 2% | 7% | 5% | 1% | i
COCc1ccccc1C1=CC(=O)C[C@H](c2ccc(OC)cc2)C1 | -1% | -3% | 9% | 11µM* | 0% | i
O=C(Nc1ccc2c(c1)OCCO2)c1cnn(-c2ccccc2)n1 | 3% | -2% | 0%[1.84 µM] | 18µM* | -3% | i
COc1ccc(-c2nc3sc(CCNC(=O)c4ccc(Br)o4)c(C)n3n2)cc1 | . | . | . | 11µM* | . | i
O=CNc1cc(-c2ccccc2Oc2ccccc2)cn2c(-c3ccc(F)cc3)cnc12 | . | . | 20% | 16µM* | . | i
CC(C)CN(CC(C)C)c1ccc(/C=C/c2nc3ccccc3s2)cc1 | . | . | -10% | . | . | .
Cc1ccc(S(=O)(=O)NOCc2ccccc2)cc1 | -1% | 1% | 18µM* | -16% | 1% | i
CC1(C)CC(=O)C2=C(C1)NC(Nc1nc3ccccc3o1)=NC2c1cccnc1 (stereo not given) | . | . | -4% | . | . | .
CCOc1ccc(C2CC(=O)Nc3c2c(=O)[nH]c2ncnn32)cc1 (stereo not given) | . | . | 2% | -4% | . | i
CCC(C)NC(=O)c1sc2nc(C)c(C(=O)Nc3ccc(Cl)cc3)c(-c3ccc(Br)cc3)c2c1N (stereo not given) | . | . | . | 6% | . | i
COc1ccc(COC(=O)C2=C(C)NC(=O)CC2c2cccc(Cl)c2Cl)cc1 (stereo not given) | . | . | . | 3% | . | i
O=S(=O)(NCC(c1ccco1)S(=O)(=O)c1cccs1)c1ccc(Cl)cc1 (stereo not given) | . | . | . | ? | . | i
Cc1ccc(-n2nnnc2-c2cccc(C)c2)cc1 | -1% | 20% | 0% | 20µM* | 1% | i
CCc1nc(SCC(=O)c2ccc3c(c2)OCCO3)c2ccccc2n1 | ? | ? | 0% | 18µM* | -2% | i

Screening data from PubChem BioAssay.
